High-throughput results (PubChem)
T cruzi growth-1 – T. cruzi proliferation inhibition; T. cruzi beta-gal in NIH3T3, GalScreen luminescence, 90 h; inhibition, % at 8.34 µM; 77,000 tested, 5.9% active; AID 624255;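 active means mean inhibition above about 93%, with at least 55% of replicates each passing it, limit read from the data, passing the limit was not always enough; inconclusive means only one of those two conditions holds; inactive means neither condition holds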
C diff growth – blocks growth of Clostridium difficile | Clostridium difficile clinical isolate growth, OD600, 24 h; active compounds read low | growth activity, negative = inhibition, % at 16 µg/mL (by protocol) | 86,000 tested, 0.25% active;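 active means mean growth activity at or below -80% and every replicate also at or below -80%; inconclusive means mean at or below -80% but some replicate above -80%; inactive means mean growth activity above -80%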
Pf Dd2 growth – blocks growth of Plasmodium falciparum Dd2 parasites; 94,000 tested, 2.3% active; P. falciparum Dd2 growth, SYBR Green, 72 h; active compounds read low; activity change, % at 10 µM; in the data active means activity change below about -80%; inconclusive means no clear call, values can overlap the other calls
T cruzi growth-2 – blocks T. cruzi growth in NIH3T3 host cells. inhibition, % at 8.35 µM. shares compounds with T cruzi growth-1. T. cruzi beta-gal in NIH3T3, GalScreen luminescence, 90 h. 5,600 tested, 72% active;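 active means mean replicate inhibition above about 95% and at least 55% of replicates individually reaching it, limit read from the data; inconclusive means only one of the two criteria is met; inactive means neither criterion is met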
T cruzi growth-3 – blocks T. cruzi growth in NIH3T3 host cells | shares compounds with T cruzi growth-1 | T. cruzi beta-gal in NIH3T3, GalScreen luminescence, 90 h | inhibition, % at 2.09 µM | 5,600 tested, 21% active | AID 651740;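 active means mean inhibition above about 95%, with at least 55% of replicates also reaching it, limit read from the data; inconclusive means meets just one of the two conditions; inactive means meets neither condition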
3T3 cytotox – kills mouse NIH/3T3 fibroblasts | shares compounds with T cruzi growth-1 | NIH/3T3 viability, CellTiter-Glo ATP luminescence, 90 h | cytotoxicity (signal decrease), % at 8.35 µM | 5,600 tested, 14% active | AID 651742;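 active means mean signal decrease across replicates above about 35% based on untreated-well scatter, with enough replicates individually passing, limit read from the data; inconclusive means no rule stated though some were filed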
3T3 cytotox 2 – kills mouse NIH/3T3 fibroblasts. inhibition, % at 24.9 µM. 5,600 tested, 56% active. shares compounds with T cruzi growth-1. NIH/3T3 viability, CellTiter-Glo ATP luminescence, 90 h;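 active means mean loss of cell viability signal at or above a set limit, and enough replicates individually reaching it; inconclusive means meets only the mean limit or only the replicate share; inactive means meets neither condition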
A number is an active result. Only some compounds are listed: those with a hit (about 6.7% of all), similar ones and a draw of the others.

For N#C[C@H]1[C@H](c2ccc(C#Cc3ccc(F)cc3)cc2)[C@H](CO)N1C(=O)C1CCC1 the results were T cruzi growth-1 99, C diff growth inactive, Pf Dd2 growth inactive, T cruzi growth-2 112, T cruzi growth-3 inactive, 3T3 cytotox inactive and 3T3 cytotox 2 83.
O=C(NCC[C@@H]1CC[C@@H](NS(=O)(=O)c2ccccc2)[C@H](CO)O1)c1ccccc1F was read as T cruzi growth-1 inactive, C diff growth inactive and Pf Dd2 growth inactive.
Cc1noc(C)c1S(=O)(=O)Nc1cccc2c1O[C@@H](CN(C)Cc1ccc(C(=O)Nc3ccccc3N)cc1)[C@@H](C)CN([C@H](C)CO)C2=O was read as C diff growth inactive and Pf Dd2 growth inactive.
For C[C@H](CO)N1C[C@H](C)[C@H](CN(C)C(=O)C2CCCCC2)OCCCC[C@H](C)Oc2ccc(N(C)C)cc2C1=O the results were T cruzi growth-1 100, C diff growth inactive, Pf Dd2 growth inactive, T cruzi growth-2 inactive, T cruzi growth-3 inactive, 3T3 cytotox inactive and 3T3 cytotox 2 inactive.
`C[C@@H]1CN([C@@H](C)CO)S(=O)(=O)c2ccc(C#CC3CC3)cc2O[C@@H]1CN(C)Cc1ccccc1F` gave T cruzi growth-1 inactive, C diff growth inactive and Pf Dd2 growth inactive.
For CCCNC(=O)N(C)C[C@@H]1Oc2cc(-c3cccnc3)ccc2S(=O)(=O)N([C@H](C)CO)C[C@H]1C the results were T cruzi growth-1 inactive, C diff growth inactive and Pf Dd2 growth inactive.
Screening O=C(Nc1ccc(F)cc1)N[C@H]1CC[C@H](CCNC(=O)c2ccccc2F)O[C@@H]1CO returned C diff growth inactive and Pf Dd2 growth inactive.
C[C@@H]1CN([C@H](C)CO)S(=O)(=O)c2ccc(C3=CCCCC3)cc2O[C@H]1CN(C)C(=O)C1CCCCC1 was read as T cruzi growth-1 108.8, C diff growth inactive, Pf Dd2 growth inactive, T cruzi growth-2 104.6, T cruzi growth-3 inactive, 3T3 cytotox inactive and 3T3 cytotox 2 104.6.
O=C(NC1CCCC1)N1CC(=O)N2[C@H](CO)[C@@H](c3ccc(/C=C/c4ccccc4)cc3)[C@H]2C1 was read as C diff growth inactive and Pf Dd2 growth inactive.
CCNC(=O)C[C@H]1CC[C@H]2[C@@H](COC[C@H](O)CN2C(=O)Nc2cccc(OC)c2)O1 was read as C diff growth inactive and Pf Dd2 growth inactive.
For O=C(NCC[C@@H]1CC[C@@H](NC(=O)c2cnccn2)[C@@H](CO)O1)Nc1ccc(F)cc1 the results were T cruzi growth-1 inactive, C diff growth inactive and Pf Dd2 growth inactive.
For O=C(Nc1ccc(F)cc1)N1CCCCN2[C@H](C1)[C@@H](c1ccc(C#Cc3ccccc3)cc1)[C@@H]2CO the results were T cruzi growth-1 inactive, C diff growth inactive and Pf Dd2 growth inactive.
Screening OC[C@@H]1[C@H](c2ccc(-c3ccc(F)cc3)cc2)[C@@H]2CN(Cc3cccnc3)CCCCN12 returned T cruzi growth-1 123, C diff growth inactive, Pf Dd2 growth inactive, T cruzi growth-2 106, T cruzi growth-3 inactive, 3T3 cytotox inactive and 3T3 cytotox 2 95.
For C[C@H]1CCCCO[C@H](CN(C)C(=O)Nc2ccc(C(F)(F)F)cc2)[C@@H](C)CN([C@@H](C)CO)C(=O)c2cc(NS(=O)(=O)c3ccccc3)ccc2O1 the results were T cruzi growth-1 inactive, C diff growth inactive and Pf Dd2 growth inactive.
For O=C(C[C@@H]1CC[C@H](NC(=O)C2CCC2)[C@H](CO)O1)NCC1CC1 the results were T cruzi growth-1 inactive and Pf Dd2 growth inactive.
For C[C@@H]1CN([C@@H](C)CO)C(=O)c2cc(-c3cncnc3)cnc2O[C@H]1CN(C)C(=O)Nc1ccc2c(c1)OCO2 the results were T cruzi growth-1 98, C diff growth inactive, Pf Dd2 growth inactive, T cruzi growth-2 inactive, T cruzi growth-3 inactive, 3T3 cytotox inactive and 3T3 cytotox 2 inactive.
COc1cccc(-c2ccc3c(c2)O[C@H](CN(C)Cc2cccnc2)[C@H](C)CN([C@H](C)CO)S3(=O)=O)c1 was read as T cruzi growth-1 112.5, C diff growth inactive, Pf Dd2 growth inactive, T cruzi growth-2 97.0, T cruzi growth-3 inactive, 3T3 cytotox 54.1 and 3T3 cytotox 2 63.9.
Screening O=C(C[C@@H]1CC[C@H]2[C@@H](COC[C@@H](O)CN2Cc2ccc(Oc3ccccc3)cc2)O1)N1CCN(c2ccccc2)CC1 returned T cruzi growth-1 inactive, C diff growth inactive and Pf Dd2 growth inactive.
Screening C[C@@H]1CN([C@@H](C)CO)C(=O)c2cc(-c3cccc(C#N)c3)cnc2O[C@@H]1CN(C)Cc1ccncc1 returned T cruzi growth-1 inactive, C diff growth inactive and Pf Dd2 growth inactive.
`C[C@H]1CN([C@@H](C)CO)S(=O)(=O)c2ccc(C#CC3CC3)cc2O[C@H]1CN(C)Cc1ccccc1F` gave T cruzi growth-1 106, C diff growth inactive, Pf Dd2 growth inactive, T cruzi growth-2 106, T cruzi growth-3 inactive, 3T3 cytotox inactive and 3T3 cytotox 2 107.
`COc1cc(CN2CC3(CN(C(=O)c4cccnc4)C3)c3c([nH]c4cc(OC)ccc34)[C@@H]2CO)cc(OC)c1` gave C diff growth inactive and Pf Dd2 growth inactive.
Cc1ccc(S(=O)(=O)Nc2ccc3c(c2)C(=O)N([C@H](C)CO)C[C@@H](C)[C@@H](CN(C)S(=O)(=O)c2ccc(Cl)cc2)OCCCC[C@H](C)O3)cc1 was read as T cruzi growth-1 117, C diff growth inactive, Pf Dd2 growth -86, T cruzi growth-2 97, T cruzi growth-3 107, 3T3 cytotox inactive and 3T3 cytotox 2 inactive.
`CC(C)C#Cc1ccc([C@H]2[C@@H](CO)N3CCCCN(C(=O)NC(C)C)C[C@H]23)cc1` gave T cruzi growth-1 101.7, C diff growth inactive, Pf Dd2 growth inactive, T cruzi growth-2 111.4, T cruzi growth-3 inactive, 3T3 cytotox inactive and 3T3 cytotox 2 48.7.
For Cn1cnc(CCNC(=O)C[C@@H]2CC[C@H]3[C@@H](COC[C@@H](O)CN3C(=O)Nc3ccc(C(F)(F)F)cc3)O2)c1 the results were T cruzi growth-1 107, C diff growth inactive, Pf Dd2 growth inactive, T cruzi growth-2 inactive, T cruzi growth-3 inactive, 3T3 cytotox inactive and 3T3 cytotox 2 inactive.
CC=Cc1ccc2n(c1=O)C[C@@H]1[C@@H](CO)[C@H](C(=O)NCCC)[C@H]2N1C(=O)c1ccccc1F (mixture of isomers) was read as T cruzi growth-1 100, C diff growth inactive, Pf Dd2 growth inactive, T cruzi growth-2 inactive, T cruzi growth-3 inactive, 3T3 cytotox inactive and 3T3 cytotox 2 inactive.
